Measured values from PubChem BioAssay AID1159580 (chemical genetic matrix, 2015).
Out of some 5,500 compounds screened, about 2,000 (36%) were called active. Inconclusive results (about 18%) are left out. Cut-off read from the data, not from the text of the source: active = normalized growth mostly below about 0.91 (no sharp cut-off); inconclusive = no clear call, values can overlap the other calls; inactive = mostly above about 0.92. The list shows a part of the results.

Assay: chemical genetic growth profiling, strain panel (AID 1159580);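 note: tested at 20 µM; growth read once vehicle control cultures reached saturation at 30 °C; 1 = growth at the plate median or of vehicle wells; lower values mean less growth of the strain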
Conditions: growth OD

Measured: normalized growth

C/C=C1\[C@H]2C=C(C)C[C@]1(N)c1ccc(=O)[nH]c1C2
inactive: S. cerevisiae deletion strains, locus YJR075W, strain HOC1, stronger effect = lower value 0.997 | S. cerevisiae deletion strains, locus YKL009W, strain mrt4, stronger effect = lower value 1.01 | S. cerevisiae deletion strains, locus YKL068W, stronger effect = lower value 1.01 | S. cerevisiae deletion strains, locus YKL085W, strain MDH1 (second series), stronger effect = lower value 1 | S. cerevisiae deletion strains, locus YKL085W, strain MDH1, stronger effect = lower value 1 | S. cerevisiae deletion strains, locus YKL160W, strain elf1, stronger effect = lower value 0.989 | S. cerevisiae deletion strains, locus YKL190W, strain CNB1, stronger effect = lower value 1.01 | S. cerevisiae deletion strains, locus YKR001C, strain vps1, stronger effect = lower value 1.03 | S. cerevisiae deletion strains, locus YKR026C, strain gcn3, stronger effect = lower value 1.02 | S. cerevisiae deletion strains, locus YKR091W, strain srl3, stronger effect = lower value 1.02 | S. cerevisiae deletion strains, locus YLL001W, strain dnm1, stronger effect = lower value 1.02 | S. cerevisiae deletion strains, locus YLL026W, stronger effect = lower value 1.01 | S. cerevisiae deletion strains, locus YLL041C, strain sdh2, stronger effect = lower value 1.02 | S. cerevisiae deletion strains, locus YLR027C, strain aat2, stronger effect = lower value 1.02 | S. cerevisiae deletion strains, locus YLR039C, strain RIC1, stronger effect = lower value 1.05 | S. cerevisiae deletion strains, locus YLR058C, strain SHM2, stronger effect = lower value 1.01 | S. cerevisiae deletion strains, locus YLR102C, strain apc9, stronger effect = lower value 1.02 | S. cerevisiae deletion strains, locus YLR113W, strain HOG1, stronger effect = lower value 1.01 | S. cerevisiae deletion strains, locus YLR221C, strain rsa3, stronger effect = lower value 1.01 | S. cerevisiae deletion strains, locus YLR258W, strain gsy2, stronger effect = lower value 1.03 | S. cerevisiae deletion strains, locus YLR262C, strain YPT6 (second series), stronger effect = lower value 1.01 | S. cerevisiae deletion strains, locus YLR262C, strain YPT6, stronger effect = lower value 1.05 | S. cerevisiae deletion strains, locus YLR268W, strain sec22, stronger effect = lower value 0.992 | S. cerevisiae deletion strains, locus YLR320W, strain mms22, stronger effect = lower value 1.04 | S. cerevisiae deletion strains, locus YLR330W, strain CHS5, stronger effect = lower value 1.01 | S. cerevisiae deletion strains, locus YLR342W, strain FKS1 (second series), stronger effect = lower value 1.04 | S. cerevisiae deletion strains, locus YLR342W, strain FKS1, stronger effect = lower value 1.02 | S. cerevisiae deletion strains, locus YLR357W, strain rsc2, stronger effect = lower value 1.06 | S. cerevisiae deletion strains, locus YLR370C, strain arc18, stronger effect = lower value 1.02 | S. cerevisiae deletion strains, locus YLR371W, strain rom2, stronger effect = lower value 1.01 | S. cerevisiae deletion strains, locus YLR384C, strain iki3, stronger effect = lower value 1.02 | S. cerevisiae deletion strains, locus YLR418C, strain cdc73, stronger effect = lower value 1.02 | S. cerevisiae deletion strains, locus YML016C, strain PPZ1, stronger effect = lower value 1 | S. cerevisiae deletion strains, locus YML032C, strain rad52, stronger effect = lower value 1.01 | S. cerevisiae deletion strains, locus YML120C, strain ndi1, stronger effect = lower value 1.02 | S. cerevisiae deletion strains, locus YML124C, strain tub3, stronger effect = lower value 1.01 | S. cerevisiae deletion strains, locus YMR058W, strain fet3, stronger effect = lower value 1.02 | S. cerevisiae deletion strains, locus YMR078C, strain ctf18, stronger effect = lower value 1.02 | S. cerevisiae deletion strains, locus YMR125W, strain sto1, stronger effect = lower value 1.03 | S. cerevisiae deletion strains, locus YMR129W, stronger effect = lower value 1.03 | S. cerevisiae deletion strains, locus YMR205C, strain PFK2, stronger effect = lower value 1.07 | S. cerevisiae deletion strains, locus YMR223W, strain ubp8, stronger effect = lower value 1.03 | S. cerevisiae deletion strains, locus YMR231W, strain pep5, stronger effect = lower value 1.02 | S. cerevisiae deletion strains, locus YMR263W, strain SAP30, stronger effect = lower value 1 | S. cerevisiae deletion strains, locus YMR307W, strain GAS1, stronger effect = lower value 1.02 | S. cerevisiae deletion strains, locus YNL067W, strain RPL9B, stronger effect = lower value 1 | S. cerevisiae deletion strains, locus YNL071W, strain lat1, stronger effect = lower value 1.02 | S. cerevisiae deletion strains, locus YNL128W, strain TEP1, stronger effect = lower value 1.02 | S. cerevisiae deletion strains, locus YNL153C, strain GIM3, stronger effect = lower value 1 | S. cerevisiae deletion strains, locus YNL183C, strain NPR1, stronger effect = lower value 0.956 | S. cerevisiae deletion strains, locus YNL209W, strain ssb2, stronger effect = lower value 1.02 | S. cerevisiae deletion strains, locus YNL233W, strain BNI4, stronger effect = lower value 0.983 | S. cerevisiae deletion strains, locus YNL248C, strain rpa49, stronger effect = lower value 1.01 | S. cerevisiae deletion strains, locus YNL250W, strain rad50, stronger effect = lower value 1.01 | S. cerevisiae deletion strains, locus YNL271C, strain bni1, stronger effect = lower value 1.02 | S. cerevisiae deletion strains, locus YNL298W, strain CLA4, stronger effect = lower value 1.02 | S. cerevisiae deletion strains, locus YNL307C, strain MCK1, stronger effect = lower value 1.02 | S. cerevisiae deletion strains, locus YNL322C, strain KRE1 (second series), stronger effect = lower value 1.01 | S. cerevisiae deletion strains, locus YNL322C, strain KRE1, stronger effect = lower value 1.01 | S. cerevisiae deletion strains, locus YNR049C, strain mso1, stronger effect = lower value 1.03 | S. cerevisiae deletion strains, locus YNR052C, strain pop2, stronger effect = lower value 1.02 | S. cerevisiae deletion strains, locus YOL006C, strain TOP1, stronger effect = lower value 1.05 | S. cerevisiae deletion strains, locus YOL012C, strain htz1 0.803 | S. cerevisiae deletion strains, locus YOL147C, strain pex11, stronger effect = lower value 1.01 | S. cerevisiae deletion strains, locus YOR001W, strain rrp6, stronger effect = lower value 1 | S. cerevisiae deletion strains, locus YOR061W, strain CKA2, stronger effect = lower value 1.02 | S. cerevisiae deletion strains, locus YOR069W, strain VPS5, stronger effect = lower value 1.01 | S. cerevisiae deletion strains, locus YOR070C, strain gyp1, stronger effect = lower value 1.02 | S. cerevisiae deletion strains, locus YOR080W, strain dia2, stronger effect = lower value 1.02 | S. cerevisiae deletion strains, locus YOR083W, strain WHI5, stronger effect = lower value 0.992 | S. cerevisiae deletion strains, locus YOR106W, strain vam3, stronger effect = lower value 1.01 | S. cerevisiae deletion strains, locus YOR136W, strain idh2, stronger effect = lower value 1.02 | S. cerevisiae deletion strains, locus YOR144C, strain elg1, stronger effect = lower value 1.01 | S. cerevisiae deletion strains, locus YOR184W, strain ser1, stronger effect = lower value 1.04 | S. cerevisiae deletion strains, locus YOR231W, strain MKK1, stronger effect = lower value 1.01 | S. cerevisiae deletion strains, locus YOR265W, strain rbl2, stronger effect = lower value 1.02 | S. cerevisiae deletion strains, locus YOR270C, strain vph1, stronger effect = lower value 1.02 | S. cerevisiae deletion strains, locus YOR290C, strain snf2, stronger effect = lower value 1.01 | S. cerevisiae deletion strains, locus YOR316C, strain cot1, stronger effect = lower value 1.01 | S. cerevisiae deletion strains, locus YPL051W, strain arl3, stronger effect = lower value 0.996 | S. cerevisiae deletion strains, locus YPL055C, strain LGE1, stronger effect = lower value 1.02 | S. cerevisiae deletion strains, locus YPL078C, strain atp4, stronger effect = lower value 0.991 | S. cerevisiae deletion strains, locus YPL106C, strain sse1, stronger effect = lower value 1.06 | S. cerevisiae deletion strains, locus YPL240C, strain hsp82, stronger effect = lower value 1.03 | S. cerevisiae deletion strains, locus YPL241C, strain CIN2, stronger effect = lower value 1.01 | S. cerevisiae deletion strains, locus YPL256C, strain CLN2, stronger effect = lower value 0.99 | S. cerevisiae deletion strains, locus YPR119W, strain clb2, stronger effect = lower value 1.01 | S. cerevisiae deletion strains, locus YPR141C, strain kar3, stronger effect = lower value 1.01 | S. cerevisiae deletion strains, locus YPR163C, strain tif3, stronger effect = lower value 1.02 | S. cerevisiae deletion strains, locus YPR167C, strain met16, stronger effect = lower value 1.01 | S. cerevisiae deletion strains, strain wtn01, stronger effect = lower value 1.01 | S. cerevisiae strains, strain wild type, stronger effect = lower value 1.02
